Assay [1] addresses bovine Estrogen Receptor (ER), ESR1 (gene 407238) (UniProt P49884). The assay can be described thus: NVS_NR_bER: NovaScreen (NVS) Nuclear Receptor Binding Assay for bovine Estrogen Receptor (ER) (AID 2283345; active means hit-call score of the fitted dose curve at least 0.9, where 1 is the maximum;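 further: actives lower the bound radioligand count which means they displace the ER ligand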). The procedure, abridged: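 Displacement of a radioligand from estrogen receptor in bovine uterine membrane preparations; scintillation signal taken at 18 hours, DMSO as baseline. Single-concentration duplicates (25 uM) preceded concentration-response follow-up of actives.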

The nature of assay [2]: ATG_CRE_CIS: Attagene CIS-FACTORIAL HepG2 Assay for human cAMP Responsive Element (CRE) binding protein 3 (AID 2282926). As to conditions: HepG2 CRE cis-reporter, Attagene multiplexed mRNA; actives raise or lower the signal. The procedure, abridged:
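Transfected HepG2 were treated for 24 hours, then RNA was extracted and reporter cDNA amplified with sequence-specific primers. Labelled fragments were separated by capillary electrophoresis, and the CRE signal was fitted bidirectionally with DMSO as baseline.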

Assay [3] is described as follows: ATG_AP_1_CIS: Attagene CIS-FACTORIAL HepG2 Assay for human Activator Protein 1 (AP-1) (AID 2282931). To be noted: HepG2 Attagene cis-factorial AP-1 reporter mRNA; actives raise or lower the signal. An outline of the steps: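 HepG2 cells transiently transfected with cis-element-driven multiplex reporter units; 24 h compound exposure. Reporter mRNA quantified by RT-PCR, FAM-labelled fragments resolved by capillary electrophoresis; bidirectional fit versus DMSO baseline.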

Assay [4] is described as follows: ATG_ISRE_CIS: Attagene CIS-FACTORIAL HepG2 Assay for human Interferon Regulatory Factor 1 (IRF1) binding to an Interferon-Stimulated Response Element (ISRE) (AID 2282948). As to conditions: HepG2 ISRE cis-reporter (Attagene), mRNA transcription readout; actives raise or lower the signal. An outline of the steps: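 Cell-based cis-reporter assay; HepG2; 24 h exposure; reporter mRNA by RT-PCR plus capillary electrophoresis fluorescence; activity in either direction scored relative to DMSO.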

Assay [5] can be described thus: ATG_M_32_CIS: Attagene CIS-FACTORIAL HepG2 Assay for M32 Transcription Factor (Internal Marker) (AID 2282949).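 Further: background control marker of the multiplexed CIS panel rather than a real target.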 To be noted: HepG2 Attagene cis-factorial M32 reporter, mRNA; actives raise or lower the signal. The procedure, abridged:
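Following 24 h chemical exposure of HepG2 cells transiently expressing cis-promoter reporter constructs, reporter transcript levels were determined by RT-PCR with fluorescent labelling and capillary electrophoresis, then fitted bidirectionally against DMSO.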

Assay [6] is described as follows: ATG_MRE_CIS: Attagene CIS-FACTORIAL HepG2 Assay for human Metal Responsive Element (MRE) (AID 2282954). To be noted: HepG2 MRE cis-reporter transcription, Attagene multiplex; actives raise or lower the signal. An outline of the steps:
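HepG2 cells transiently transfected with multiple cis-element reporter units measure endogenous MTF1-driven transcription. After 24 h compound exposure, reporter mRNA is quantified by RT-PCR with 6-FAM labelling, HpaI digestion and capillary electrophoresis; bidirectional fits versus DMSO.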

Assay [7] concerns the target Paired box protein Pax-6 (Homo sapiens) (UniProt P26367). The assay can be described thus: ATG_Pax6_CIS: Attagene CIS-FACTORIAL HepG2 Assay for human Paired Box 6 (PAX6) (AID 2282956). As to conditions: HepG2 CIS-FACTORIAL PAX6 reporter transcription, RNA readout; actives raise or lower the signal. An outline of the steps: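 Multiplexed cis-reporter HepG2 system; 24 h treatment; reporter mRNA read by RT-PCR/CE fluorescence; bidirectional fit vs DMSO.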

Assay [8] in a line: ATG_PXRE_CIS: Attagene CIS-FACTORIAL HepG2 Assay for human Pregnane X Receptor Element (PXRE) (AID 2282957). As to conditions: HepG2 Attagene CIS-FACTORIAL PXRE reporter, mRNA; actives raise or lower the signal. The procedure, abridged:
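Multiplexed cis-reporter assay in transiently transfected human HepG2 cells; 24 h chemical exposure. Reporter transcripts quantified by RT-PCR with fluorescent labeling and capillary electrophoresis.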

The target in assay [9] is Transcription factor Sp1 (Homo sapiens) (UniProt P08047). In words: ATG_Sp1_CIS: Attagene CIS-FACTORIAL HepG2 Assay for human Specificity Protein 1 (Sp1) (AID 2282961). To be noted: HepG2 Sp1 cis-reporter transcription, actives raise or lower the signal. An outline of the steps:
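HepG2 cells transiently transfected with multiple reporter transcription units driven by cis-regulatory elements; Sp1-responsive reporter mRNA measured 24 h after dosing by RT-PCR and capillary electrophoresis fluorescence, fitted bidirectionally against DMSO baseline.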

Assay [10] addresses Signal transducer and activator of transcription 3 (Homo sapiens) (UniProt P40763). In words: ATG_STAT3_CIS: Attagene CIS-FACTORIAL HepG2 Assay for human Signal Transducer and Activator of Transcription 3 (STAT3) (AID 2282963). To be noted: HepG2, Attagene cis-factorial STAT3 reporter transcription; actives raise or lower the signal. The procedure, abridged:
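HepG2 cells transiently transfected with cis-element-driven multiple reporter transcription units; after 24 h chemical exposure, reporter mRNA measured by RT-PCR, 6-FAM primer-extension labelling, HpaI digestion and capillary electrophoresis. Bidirectional fitting versus DMSO baseline.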

The nature of assay [11]: ATG_TA_CIS: Attagene CIS-FACTORIAL HepG2 Assay for human TA Basal Promoter (AID 2282964). To be noted: HepG2 Attagene CIS-factorial TA basal promoter reporter; actives raise or lower the signal. An outline of the steps: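 Fluorescence from labelled RT-PCR reporter fragments, separated by capillary electrophoresis, gives the signal. Cells: HepG2 transiently carrying multiple reporter units, 24 h chemical dosing. Gain or loss relative to DMSO.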

The nature of assay [12]: ATG_TCF_b_cat_CIS: Attagene CIS-FACTORIAL HepG2 Assay for human T-Cell-Factor with beta-catenin (TCF/b-cat) (AID 2282965). As to conditions: HepG2 TCF/beta-catenin cis-reporter transcription, actives raise or lower the signal. The procedure, abridged:
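Using capillary electrophoresis as the read-out, labelled reporter cDNA fragments from transiently transfected HepG2 were sized and quantified. Exposure lasted 24 hours; activity in either direction was referenced to DMSO.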

Assay [13] in a line: ATG_TGFb_CIS: Attagene CIS-FACTORIAL HepG2 Assay for human Transforming Growth Factor (TGF) (AID 2282967). To be noted: HepG2 Attagene CIS TGFb reporter, mRNA transcription; actives raise or lower the signal. The procedure, abridged: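 Bidirectional fitting relative to DMSO gave the endpoint. Underlying data: reporter mRNA from HepG2 cells carrying transiently transfected cis-regulated reporter constructs, harvested 24 h after dosing and analyzed by RT-PCR and capillary electrophoresis.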

Assay [14] has as its target X-box-binding protein 1 (Homo sapiens) (UniProt P17861). In words: ATG_Xbp1_CIS: Attagene CIS-FACTORIAL HepG2 Assay for human X-box Binding Protein 1 (XBP1) (AID 2282972). To be noted: HepG2 XBP1 cis-element reporter, Attagene multiplex; actives raise or lower the signal. An outline of the steps: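 Fluorescence-labelled cDNA fragments from reporter transcripts, separated by capillary electrophoresis, give the signal. Source: HepG2 cells transfected with promoter-driven reporter units, harvested 24 h post-dose. DMSO served as reference for bidirectional curve fitting.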

The target in assay [15] is Transcriptional activator Myb (Homo sapiens) (UniProt P10242). In words: ATG_Myb_CIS: Attagene CIS-FACTORIAL HepG2 Assay for human Myeloblastosis (Myb) Proto-Oncogene Transcription Factor (AID 2282986). As to conditions: HepG2 Attagene CIS-FACTORIAL Myb reporter transcription; actives raise or lower the signal. The procedure, abridged:
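HepG2 cells were transiently transfected with cis-regulated multiple reporter transcription units reflecting endogenous Myb activity, then exposed to compound for 24 hours. Reporter mRNA was measured by RT-PCR with capillary electrophoresis; bidirectional fitting versus DMSO baseline.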

Assay [16] addresses Myc proto-oncogene protein (Homo sapiens) (UniProt P01106). In words: ATG_Myc_CIS: Attagene CIS-FACTORIAL HepG2 Assay for human Myelocytomatosis (Myc) Proto-Oncogene Transcription Factor (AID 2282990). As to conditions: HepG2, Attagene cis-reporter transcription factor activity; actives raise or lower the signal. An outline of the steps:
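Multiplexed cis-reporter transcription in HepG2 cells after 24 h chemical treatment. Reporter mRNA measured by RT-PCR and capillary electrophoresis fluorescence; activity fitted bidirectionally against DMSO control.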

Assay [17] can be described thus: ATG_Oct_MLP_CIS: Attagene CIS-FACTORIAL HepG2 Assay for human Octamer-Binding Transcription Factor (Oct) (AID 2282993). As to conditions: HepG2 Attagene cis-factorial Oct reporter, mRNA; actives raise or lower the signal. The procedure, abridged:
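HepG2, transient MRTU transfection, cis promoter elements; 24 h dosing; RT-PCR/CE fluorescence read-out of reporter mRNA; fit both directions vs DMSO.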

The nature of assay [18]: ACEA_ER_AUC_viability: ACEA Biosciences xCELLigence Real-Time Cell Analysis on Estrogen Receptor Agonism for Viability (AID 2283782; active means hit-call score of the fitted dose curve at least 0.9, where 1 is the maximum;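 further: continuous compound exposure with impedance area under curve over 80 h; hit means loss of impedance signal meaning reduced cell growth or viability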). The procedure, abridged: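 T-47D human breast cells in phenol red-free RPMI1640 with 10% charcoal-stripped FBS were dosed with an 8-point 1:4 dilution series from 100 uM top final concentration, in duplicate. Impedance-based growth was followed for 80 h; AUC analysed versus DMSO.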

Assay [19] in a line: CCTE_Harrill_HTTr_Viability_MCF7: CCTE's 6-hour Cell Viability Assessment for the High-Throughput Transcriptomics (HTTr) Platform, in MCF-7 cells cultured in DMEM + 10% fetal bovine serum, Harrill Lab (AID 2284010). An outline of the steps:
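Viability measured through PI dye exclusion by high-content imaging at 6 h post-dosing.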

The nature of assay [20]: CCTE_Harrill_HTTr_Apoptosis_MCF7: CCTE's 6-hour Apoptosis Assessment for the High-Throughput Transcriptomics (HTTr) Platform, in MCF-7 cells cultured in DMEM + 10% fetal bovine serum, Harrill Lab (AID 2284011). The procedure, abridged:
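Apoptosis in MCF-7 cells grown in DMEM with 10% fetal bovine serum was scored after a six hour exposure by high content imaging of caspase-3/7 activation (CellEvent Caspase 3/7 Green), with DMSO serving as negative control and baseline.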

Results filed as inconclusive are left out. Activity calls are given as the source filed them. How the source made its calls, unless noted: active means hit-call score of the fitted dose curve at least 0.9, where 1 is the maximum; inactive means score below 0.9.

Chain of bovine Estrogen Receptor (ER), ESR1 (gene 407238) (P49884 whole entry, looked up): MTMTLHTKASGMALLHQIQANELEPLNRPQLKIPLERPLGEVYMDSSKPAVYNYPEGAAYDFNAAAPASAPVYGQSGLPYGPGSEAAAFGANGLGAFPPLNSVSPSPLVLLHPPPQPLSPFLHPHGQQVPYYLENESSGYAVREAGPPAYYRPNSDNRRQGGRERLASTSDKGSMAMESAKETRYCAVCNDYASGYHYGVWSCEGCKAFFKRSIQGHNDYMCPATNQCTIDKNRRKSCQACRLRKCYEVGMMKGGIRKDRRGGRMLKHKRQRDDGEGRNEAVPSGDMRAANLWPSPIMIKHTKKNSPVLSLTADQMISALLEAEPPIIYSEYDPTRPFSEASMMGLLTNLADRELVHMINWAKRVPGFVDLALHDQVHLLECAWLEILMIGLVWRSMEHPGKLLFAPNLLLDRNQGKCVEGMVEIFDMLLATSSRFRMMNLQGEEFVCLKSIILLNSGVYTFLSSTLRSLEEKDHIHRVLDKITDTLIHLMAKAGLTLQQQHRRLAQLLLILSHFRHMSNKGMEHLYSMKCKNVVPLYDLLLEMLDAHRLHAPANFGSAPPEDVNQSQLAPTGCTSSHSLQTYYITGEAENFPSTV
Chain of Transcription factor Sp1 (Homo sapiens) (P08047 whole entry, looked up): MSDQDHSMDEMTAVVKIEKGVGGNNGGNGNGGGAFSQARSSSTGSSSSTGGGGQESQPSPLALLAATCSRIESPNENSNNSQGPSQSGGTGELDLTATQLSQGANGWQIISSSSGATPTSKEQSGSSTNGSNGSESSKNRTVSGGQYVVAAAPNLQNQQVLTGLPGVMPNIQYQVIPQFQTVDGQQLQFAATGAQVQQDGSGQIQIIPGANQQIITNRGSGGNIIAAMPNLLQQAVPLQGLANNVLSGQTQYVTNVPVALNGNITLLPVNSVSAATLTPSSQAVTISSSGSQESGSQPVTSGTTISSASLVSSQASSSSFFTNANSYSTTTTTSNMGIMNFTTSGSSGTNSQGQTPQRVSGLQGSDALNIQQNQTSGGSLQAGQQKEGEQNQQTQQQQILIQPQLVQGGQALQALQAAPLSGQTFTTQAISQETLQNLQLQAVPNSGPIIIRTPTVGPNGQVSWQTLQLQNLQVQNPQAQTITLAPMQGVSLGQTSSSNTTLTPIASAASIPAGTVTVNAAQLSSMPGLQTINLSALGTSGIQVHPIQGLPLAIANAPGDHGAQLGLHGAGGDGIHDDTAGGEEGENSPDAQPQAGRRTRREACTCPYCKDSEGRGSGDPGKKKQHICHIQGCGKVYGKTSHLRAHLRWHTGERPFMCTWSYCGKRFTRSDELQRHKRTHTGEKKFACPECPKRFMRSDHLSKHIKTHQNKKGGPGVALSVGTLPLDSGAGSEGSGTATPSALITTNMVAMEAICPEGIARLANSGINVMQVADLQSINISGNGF
Chain of Transcriptional activator Myb (Homo sapiens) (P10242 whole entry, looked up): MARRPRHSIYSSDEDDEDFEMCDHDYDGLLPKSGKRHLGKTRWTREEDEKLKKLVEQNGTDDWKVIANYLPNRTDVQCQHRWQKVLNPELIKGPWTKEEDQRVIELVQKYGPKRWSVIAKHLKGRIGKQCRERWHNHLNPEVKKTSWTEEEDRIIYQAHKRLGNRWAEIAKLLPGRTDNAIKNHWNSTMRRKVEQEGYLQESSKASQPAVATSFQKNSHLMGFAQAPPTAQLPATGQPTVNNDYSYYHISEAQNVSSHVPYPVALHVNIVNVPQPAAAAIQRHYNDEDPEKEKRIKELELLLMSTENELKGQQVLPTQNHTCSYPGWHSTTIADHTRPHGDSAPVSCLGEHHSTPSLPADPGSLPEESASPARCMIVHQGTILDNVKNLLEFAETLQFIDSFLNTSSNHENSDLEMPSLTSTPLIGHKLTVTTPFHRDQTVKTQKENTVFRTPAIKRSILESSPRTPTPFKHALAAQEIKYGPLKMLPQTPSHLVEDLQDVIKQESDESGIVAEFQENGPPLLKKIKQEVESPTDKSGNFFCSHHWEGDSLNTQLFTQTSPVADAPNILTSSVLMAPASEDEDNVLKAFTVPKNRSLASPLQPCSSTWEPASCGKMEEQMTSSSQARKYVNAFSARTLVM
Chain of X-box-binding protein 1 (Homo sapiens) (P17861 whole entry, looked up, the tested form may be a part): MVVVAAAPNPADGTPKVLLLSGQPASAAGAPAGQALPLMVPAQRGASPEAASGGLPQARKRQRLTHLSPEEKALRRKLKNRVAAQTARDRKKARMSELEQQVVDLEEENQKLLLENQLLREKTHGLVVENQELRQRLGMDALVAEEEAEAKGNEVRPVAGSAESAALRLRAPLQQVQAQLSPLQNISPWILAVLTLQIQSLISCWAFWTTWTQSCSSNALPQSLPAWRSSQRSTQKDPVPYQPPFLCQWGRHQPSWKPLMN
Chain of Paired box protein Pax-6 (Homo sapiens) (P26367 whole entry, looked up): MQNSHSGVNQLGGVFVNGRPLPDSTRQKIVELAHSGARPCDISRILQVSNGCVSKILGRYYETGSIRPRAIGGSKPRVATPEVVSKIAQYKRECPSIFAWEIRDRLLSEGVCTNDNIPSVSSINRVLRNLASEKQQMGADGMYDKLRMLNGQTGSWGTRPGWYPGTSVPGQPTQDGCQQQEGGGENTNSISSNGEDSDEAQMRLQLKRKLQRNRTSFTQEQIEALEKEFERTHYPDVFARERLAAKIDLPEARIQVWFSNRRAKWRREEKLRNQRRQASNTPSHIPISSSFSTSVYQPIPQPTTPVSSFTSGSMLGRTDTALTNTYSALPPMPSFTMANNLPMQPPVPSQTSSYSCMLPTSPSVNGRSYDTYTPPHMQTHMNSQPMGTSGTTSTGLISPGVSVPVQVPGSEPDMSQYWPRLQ
Chain of Myc proto-oncogene protein (Homo sapiens) (P01106 whole entry, looked up): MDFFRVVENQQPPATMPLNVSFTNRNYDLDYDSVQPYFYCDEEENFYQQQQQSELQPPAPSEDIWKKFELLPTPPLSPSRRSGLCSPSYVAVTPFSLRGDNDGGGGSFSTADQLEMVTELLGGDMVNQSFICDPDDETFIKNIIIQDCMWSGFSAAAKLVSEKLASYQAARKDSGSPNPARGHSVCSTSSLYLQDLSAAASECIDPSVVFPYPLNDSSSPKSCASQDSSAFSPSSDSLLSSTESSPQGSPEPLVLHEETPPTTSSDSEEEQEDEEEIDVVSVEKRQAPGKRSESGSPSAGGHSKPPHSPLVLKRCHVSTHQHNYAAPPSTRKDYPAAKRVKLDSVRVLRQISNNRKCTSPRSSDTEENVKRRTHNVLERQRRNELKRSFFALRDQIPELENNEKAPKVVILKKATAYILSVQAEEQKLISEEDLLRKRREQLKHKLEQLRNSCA
Chain of Signal transducer and activator of transcription 3 (Homo sapiens) (P40763 whole entry, looked up): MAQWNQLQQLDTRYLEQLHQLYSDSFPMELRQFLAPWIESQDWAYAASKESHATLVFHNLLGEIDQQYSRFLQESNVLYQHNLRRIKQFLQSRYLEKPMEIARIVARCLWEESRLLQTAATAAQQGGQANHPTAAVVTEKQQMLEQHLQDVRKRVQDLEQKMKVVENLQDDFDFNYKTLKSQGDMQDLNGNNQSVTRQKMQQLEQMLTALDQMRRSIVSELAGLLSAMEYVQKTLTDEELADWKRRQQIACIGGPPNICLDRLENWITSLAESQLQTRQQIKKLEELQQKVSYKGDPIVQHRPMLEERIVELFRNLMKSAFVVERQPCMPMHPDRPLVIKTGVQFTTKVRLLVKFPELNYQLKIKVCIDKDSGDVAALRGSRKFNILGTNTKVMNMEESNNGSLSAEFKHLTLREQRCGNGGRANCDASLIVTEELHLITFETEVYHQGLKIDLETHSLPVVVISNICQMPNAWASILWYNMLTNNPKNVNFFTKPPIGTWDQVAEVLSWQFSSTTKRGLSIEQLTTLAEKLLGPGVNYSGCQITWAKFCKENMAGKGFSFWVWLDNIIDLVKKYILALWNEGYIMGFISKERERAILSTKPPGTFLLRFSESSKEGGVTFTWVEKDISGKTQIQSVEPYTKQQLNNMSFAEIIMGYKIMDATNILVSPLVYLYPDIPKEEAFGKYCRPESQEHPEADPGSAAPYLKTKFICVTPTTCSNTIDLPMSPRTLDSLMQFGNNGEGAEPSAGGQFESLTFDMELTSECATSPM

Regarding `CC1(O)CSC(C)(O)CS1` (stereo not drawn), the result in [1] was inactive.
With `CC1=CCCC(C)(C)C12CCC(C)O2` (stereo not drawn), the result in [2], in assay [3], in assay [4], in assay [5], in assay [6] and in [7] was inactive. The compound was classed as inactive in assay [9], in [10], in assay [11], in assay [12], in assay [13] and in [14]. Besides, the outcome in assay [15], in assay [16] and in assay [17] was inactive. Besides, the AC50 in [8] is 1.28 µM (active); in assay [18] it was 60.7 µM (active).
Take `Nc1nc(N)c2nc(-c3ccccc3)c(N)nc2n1`: the outcome in [1], in [19] and in assay [20] was inactive.
Regarding `O=[N+]([O-])c1ccc(ON=Cc2cc(Br)c(O)c(Br)c2)c([N+](=O)[O-])c1`, in [1], the outcome was inactive.
The same measure, in the same setting: the value for `O=[N+]([O-])c1cc[n+]([O-])cc1` was “inactive”.
For `CCOC(=O)c1ccccc1`, the compound was called inactive in assay [2], in [3], in assay [5], in assay [6], in assay [7] and in assay [10]. Also, the call in assay [11], in assay [12], in [13], in assay [14], in assay [15] and in [16] was inactive. Moreover, in assay [17], the outcome was inactive. The AC50 in assay [4] is 167 µM (active); in assay [8], 100 µM (active); in assay [9], 28 µM (active); in assay [18] it was 50 µM (active).
Consider `CCC(C)(CCC(C)C)C(=O)O` (stereo not drawn), for which the compound was classed as inactive in [2], in assay [3], in assay [4], in assay [5], in assay [6] and in [7]. Further, the result in assay [8], in assay [9], in assay [10], in [11], in assay [12] and in assay [13] was inactive. The compound was called inactive in assay [14], in assay [15], in [16], in assay [17] and in assay [18].
Take `CCO[Si](CCCN)(OCC)OCC`: the compound was classed as inactive in [2], in assay [3], in [4], in assay [5], in assay [6] and in assay [7]. The compound was classed as inactive in assay [9], in assay [10], in assay [11], in assay [12], in assay [13] and in assay [14]. Also, the compound was called inactive in [15], in assay [16], in assay [17] and in assay [18]. The AC50 in [8] is 100 µM (active).
With `COc1cc(CNC(=O)CCCC/C=C/C(C)C)ccc1O`, the outcome in assay [19] and in assay [20] was inactive.
With `COc1ccccc1Oc1c(NS(=O)(=O)c2ccc(C(C)(C)C)cc2)nc(-c2ncccn2)nc1OCCO`, the result in [19] and in assay [20] was inactive.
